HEK293 tox – cytotoxicity counter-screen for GLP-1 receptor inverse agonists; HEK293 cAMP-luciferase reporter cells, luminescence, 24 h; Potency, µM (series often up to 38.3 µM), for inactives: at the top dose activity change, negative = inhibition, most hits filed as inhibitors; 410,000 compounds, 0.13% hits; AID 624418;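 also: loss of luciferase light is scored as toxicity; % is scaled to controls: 0 for no effect and ±100 for the full control effect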
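Luminescence readout: signal drop marks cytotoxicity. Plated cells grew 12 h at 37 °C, 5% CO2, received 23 nL compound for 24 h, then got luciferase reagent, read after 12 min at RT.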
GLP1R ag – activates the human GLP-1 receptor; P43220; Potency, µM (doses to about 45.6 µM), inactives show at the top dose activation, hits mostly activators; HEK293 GLP-1R CRE-luciferase, luminescence, 4-6 h; cells express a hypersensitive GLP-1R form; 380,000 compounds, 0.007% hits; also: % of control where 0% means no effect
Target sequence (P43220 whole entry, looked up): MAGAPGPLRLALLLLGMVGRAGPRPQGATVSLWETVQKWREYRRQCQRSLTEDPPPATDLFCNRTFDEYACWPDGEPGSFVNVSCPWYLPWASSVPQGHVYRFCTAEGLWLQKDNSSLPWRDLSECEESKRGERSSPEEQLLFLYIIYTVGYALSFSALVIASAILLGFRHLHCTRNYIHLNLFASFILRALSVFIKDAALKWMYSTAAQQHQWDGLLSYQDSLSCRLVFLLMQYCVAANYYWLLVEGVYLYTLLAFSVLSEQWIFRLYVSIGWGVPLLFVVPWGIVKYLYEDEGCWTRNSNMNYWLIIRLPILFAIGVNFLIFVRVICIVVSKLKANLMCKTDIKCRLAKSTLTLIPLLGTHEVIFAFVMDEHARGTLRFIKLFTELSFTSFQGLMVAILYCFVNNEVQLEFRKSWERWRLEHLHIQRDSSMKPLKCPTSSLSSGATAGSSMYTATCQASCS
ClpP mod – qHTS Assay for Activators of ClpP; ATP-dependent Clp protease proteolytic subunit (Bacillus subtilis (strain 168)), P80244; 340,000 compounds, 1.9% hits; purified B. subtilis ClpP, FRET peptide cleavage, 20 min; Potency, µM (series often up to 57.5 µM), without a hit: top-dose activity change, negative = active; active = well fitted falling curve with a large enough effect; inconclusive = small, poorly fitted or top-dose-only effect; inactive = no such curve, though single readings can be large or run the other way; also: the source files actives as falling curves though it sought activators and does not explain the sign; nearly all actives have a fitted effect of over 65% in size
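FRET quenching reversal measured ClpP activation: 10 microg/mL B. subtilis ClpP at pH 8 with the FRET-FV decapeptide, read at 430 nm after 320 nm excitation. The 20-min minus 0-min signal was scaled between DMSO/no-enzyme wells and ADEP (5.8 microM final).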
GLP1R inv ag – acts as inverse agonist at human GLP-1 receptor; P43220; HEK293 GLP-1R CRE-luciferase, luminescence, 24 h; GLP-1R form is constitutively active; Potency, µM (highest dose often 38.3 µM), for the others: at the top dose activity change, negative = inhibition, usual class: inhibitors; 410,000 compounds, 1.6% hits; also: % is scaled to controls: 0 for no effect and ±100 for the full control effect; nearly all actives have a fitted effect of over 55% in size
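Using stably transfected HEK293 (constitutively active GLP-1R, cAMP-luciferase reporter), compounds were incubated 24 hr and luciferase measured by luminescence.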
* = called active by the depositor; ? = inconclusive; / = no result given; [ ] = dose if it differs, or a comment. The list is not random: actives were taken first. Their share in the collection is about 3.2%. Unless noted, calls follow the shape of the dose curve; as a rule, active = well fitted curve in the direction sought with a large enough effect; inconclusive = small, poorly fitted or top-dose-only effect, or another doubt; inactive = no such curve, though single readings can be large; an effect the other way counts as inactive or inconclusive. Potency is read from the fitted curve at half-maximal effect.

SMILES | HEK293 tox | GLP1R ag | ClpP mod | GLP1R inv ag
CCOC(=O)c1ccc(/C=C2/C=C(c3ccccc3)N(c3ccc(Cl)c(C(=O)O)c3)C2=O)cc1 | -15% | -1% | 1% | 10µM*
O=C(NC(=S)Nc1ccccn1)c1cc(-c2ccccc2)nc2ccccc12 | 2.8µM* | -4% | 5% | 4.5µM*
COc1ccc(C)cc1NC(=O)CNC(c1ccccc1)c1ccccc1 | -1% | 6% | -2% | ?
COC1CCCCC1NS(=O)(=O)c1ccccc1 (centres undefined) | 6% | -11% | 28µM* | 6%
O=C(Nc1ccc(N2CCOCC2)c(S(=O)(=O)Nc2ccccc2Cl)c1)c1ccc(F)cc1 | -6% | 1% | -26% | 10µM*
CCC1CCCN1Cn1cnc2c([nH]c3ccccc32)c1=O (centres undefined) | 0% | -9% | 25µM* | 17%
Clc1cccc(CSc2nncn3c2cc2sccc23)c1 | -3% | / | 10% | ?
COC(=O)Cn1c(=NC(=O)c2ccc(OC)cc2)sc2cc(OC)ccc21 | 9% | 2% | 25µM* | 22%
COc1cccc(/C=C/c2cnc3ccccc3n2)c1OC | / | / | -18% | /
COc1ccc(Cn2c(=O)[nH]c3cc(C(=O)NCCCN4CCCC4)ccc3c2=O)cc1 | 62% | 20% | -16% | ?
FC(F)(F)c1ccc(CN2C[C@@H]3C(c4ccccc4)C4(c5cccnc5)CC3(C4)[C@H]2c2ccccc2)cc1 (some centres undefined) | 7% | -1% | 0% | 11µM*
CCCCC(=O)NC(c1ccco1)c1cc(Cl)c2cccnc2c1O (centres undefined) | ? | 3% | / | ?
CCOC(=O)c1c(C(F)(F)F)nc2ncccn12 | -10% | -8% | 25µM* | 5%
Cc1cccc(N(CC(N)=O)C2SC(=O)N(Cc3cccc(C(=O)O)c3)C2=O)c1 (centres undefined) | 12% | / | -1% | -5%
Cc1ccc(C)c(NC2=C(c3ccc(C(F)(F)F)cc3)C(=O)c3ccccc32)c1 | 1% | / | -6% | -16%
Cc1cccc(/C=C/c2onc(C)c2[N+](=O)[O-])n1 | ? | -1% | / | 2.8µM*
COc1cc(C(=O)Nc2ccc(Oc3ncnc4sc(-c5ccccc5)cc34)cc2)cc(OC)c1OC | 0% | -8% | -3% | 0%
O=[N+]([O-])c1ccc2c(c1)/C(=C/c1ccc(C=S)cc1)C=C2 | / | / | 1% | /
N#Cc1cc([N+](=O)[O-])cnc1Nc1ccccc1 | 7% | 8.9µM* | -1% | 48%
CC1CCc2nc3ccccc3c(C(=O)OCC(=O)N3CCc4ccccc43)c2C1 (centres undefined) | -10% | -4% | ? | 10%
CN(CCOc1cccc(C(F)(F)F)c1)Cc1ccccc1 | ? | 4% | / | 10µM*
Cc1ccc(-c2ocnc2C(=O)Nc2ccccc2NC(=O)c2ccccn2)cc1 | 1.1µM* | 13% | -3% | ?
COc1ccc(CCNC(=O)CS(=O)(=O)Cc2nc(-c3cccc(Cl)c3)oc2C)cc1OC | 4% | 0% | -5% | 13%
CCN(CC)C(=O)Cn1cc(S(=O)(=O)CC(=O)Nc2ccccc2C)c2ccccc21 | -11% | 8% | 28µM* | 21%
Cc1ccc(CNc2nc3cc(-c4ccccc4)sc3c(=O)n2C)c(C)c1 | 1% | 3% | 28µM* | -26%
SMILES | HEK293 tox | GLP1R ag | ClpP mod | GLP1R inv ag
Cc1ccc(-c2ccc(CCC(=O)O)o2)cc1 | 19% | 1% | 16µM* | 0%
CC1(Cc2ccccc2Cl)C(=O)Nc2ccc(OC(F)(F)F)cc21 (centres undefined) | 4% | 0% | -3% | 10µM*
O=C1c2ccccc2NC(c2ccc(F)cc2)N1Cc1ccco1 (centres undefined) | 64% | 1% | ? | ?
CCOC(=O)c1c(-c2ccccc2)oc2ccc(O)cc12 | -5% | 20% | -14% | ?
COc1ccccc1NNC(=O)c1cc(C(C)(C)C)nn1Cc1ccccc1 | -15% | 11% | / | ?
NC(=O)C(c1ccc(Br)cc1)c1ccc(C(=O)c2ccccc2)cc1 (centres undefined) | -6% | 8% | / | 11µM*

Screening data: PubChem BioAssay, National Center for Advancing Translational Sciences (NCATS)
